The record followed here is PubChem BioAssay (NCI).

About 83,000 compounds went through this panel and 20% of them were active in at least one assay; those are over-represented in the sample as a whole.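 A percent growth of 40 corresponds to 60% growth inhibition; 0 means no net growth; -100 means all cells died. Active threshold: below 10.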 Unmarked numbers belong to inactive results. The source made the active and inactive calls.

Some test systems named below: SR leukemia; RPMI-8226 leukemia; OVCAR-8 ovarian; OVCAR-5 ovarian; OVCAR-4 ovarian; SK-OV-3 ovarian; IGROV1 ovarian; OVCAR-3 ovarian; HS 578T breast; NCI/ADR-RES ovarian; T-47D breast; BT-549 breast; MDA-MB-435 melanoma; SW-620 colon; MCF7 breast; HCT-116 colon; HCC-2998 colon; KM12 colon.
Holding throughout (experiment): NCI-60 one-dose screen, 48 h (100 = growth as untreated, 0 = no growth, -100 = all killed)
Details in all cases: 10 µM

`Cc1ccc2c(c1)-c1cc(C)nn1-c1ccc(C#N)cc1O2`: the growth was 28% in the test on SR leukemia; 54.3% with RPMI-8226 leukemia; 70.4% in the test on OVCAR-8 ovarian; 94.1% with OVCAR-5 ovarian; 76.9% with OVCAR-4 ovarian; 53.3% in the test on SK-OV-3 ovarian. The growth is 64.5% in the test with IGROV1 ovarian; 61.8% in the test with OVCAR-3 ovarian; 56.4% in the test on HS 578T breast; 40.1% in the test with NCI/ADR-RES ovarian; 51.8% with T-47D breast; 78.5% with BT-549 breast. The growth with MDA-MB-435 melanoma is 8.67% (active); in the test with SW-620 colon, 41%; in the test with MCF7 breast, 42%; in the test on HCT-116 colon it was 27.6%; in the test on HCC-2998 colon, 90%; in the test with KM12 colon it was 56.9%.

Take `Nc1nc2c(nnn2C2CC(O)C(CO)O2)c(=O)[nH]1` (centres undefined): the growth in the test with SR leukemia was 32%; in the test with RPMI-8226 leukemia it was 36.2%; with OVCAR-8 ovarian, 38.4%; with OVCAR-5 ovarian, 87.8%; in the test on OVCAR-4 ovarian, 51.4%; with SK-OV-3 ovarian, 20.2%. In addition, the growth in the test with IGROV1 ovarian was 67.6%; in the test with OVCAR-3 ovarian, 40.8%; in the test on HS 578T breast it was 75.4%; in the test with NCI/ADR-RES ovarian, 30.2%; in the test on T-47D breast, 49.8%; in the test on BT-549 breast, 61.5%. In addition, the growth in the test with MDA-MB-435 melanoma is 41.1%; in the test with SW-620 colon, 33.1%; in the test on MCF7 breast it was 37.4%; with HCT-116 colon, 49.5%; with HCC-2998 colon, 51.3%; in the test on KM12 colon, 44.7%.

With `O=[N+]([O-])c1ccc(Br)o1`, the growth was 108% with SR leukemia; 106% with RPMI-8226 leukemia; 108% with OVCAR-8 ovarian; 95.4% in the test on OVCAR-5 ovarian; 122% in the test on OVCAR-4 ovarian; 104% in the test on SK-OV-3 ovarian. Moreover, the growth with IGROV1 ovarian was 101%; in the test on OVCAR-3 ovarian it was 111%; in the test on HS 578T breast it was 113%; with NCI/ADR-RES ovarian, 99.5%; in the test on T-47D breast, 91.3%; in the test on BT-549 breast, 97%. Moreover, the growth with MDA-MB-435 melanoma is 109%; in the test with SW-620 colon it was 109%; in the test on MCF7 breast it was 95.7%; with HCT-116 colon, 101%; in the test on HCC-2998 colon, 95%; with KM12 colon, 99.1%.

Turning to `CCCCc1ccc(NC(=O)N(CCCl)N=O)cc1`, the growth is 30.9% in the test on SR leukemia; 98.6% in the test on RPMI-8226 leukemia; 96.7% in the test on OVCAR-8 ovarian; 104% in the test on OVCAR-5 ovarian; 108% in the test on OVCAR-4 ovarian; 95.3% in the test with SK-OV-3 ovarian. Besides, the growth was 97.2% with IGROV1 ovarian; 105% in the test with OVCAR-3 ovarian; 111% with HS 578T breast; 115% in the test with NCI/ADR-RES ovarian; 112% with T-47D breast; 85.4% in the test on BT-549 breast. Also, the growth was 92% in the test with MDA-MB-435 melanoma; 93% in the test with SW-620 colon; 92.7% with MCF7 breast; 97.1% in the test with HCT-116 colon; 117% in the test with HCC-2998 colon; 94.3% with KM12 colon.

For `Oc1ccc(/C=N\Nc2ccccn2)c(O)c1`, the growth in the test on SR leukemia was 11.7%; with RPMI-8226 leukemia, 26.2%; with OVCAR-8 ovarian, 26.6%; in the test on OVCAR-5 ovarian it was 61.4%; with OVCAR-4 ovarian it was 32.7%; in the test with SK-OV-3 ovarian, 32.4%. For the same compound, the growth is 22.7% in the test on IGROV1 ovarian; -2.36% (active) in the test with OVCAR-3 ovarian; 65.8% in the test on HS 578T breast; 0.0991% (active) in the test on NCI/ADR-RES ovarian; 33.7% with T-47D breast; 23.7% with BT-549 breast. In addition, the growth in the test on MDA-MB-435 melanoma is 34.2%; in the test with SW-620 colon, 35.3%; in the test on MCF7 breast, 0.224% (active); with HCT-116 colon, 4.54% (active); in the test on HCC-2998 colon it was 23.9%; with KM12 colon it was 38.4%.

For the compound `COc1cccc(C(=O)N(c2ccc(F)c(F)c2)C(C(=O)NC(C)(C)C)c2cc3c(C)cc(C)cc3nc2Cl)c1` (centres undefined), the growth with SR leukemia is 67.6%; in the test on RPMI-8226 leukemia, 42.9%; with OVCAR-8 ovarian, 84.1%; with OVCAR-5 ovarian, 86.5%; in the test on OVCAR-4 ovarian, 48.7%; in the test on SK-OV-3 ovarian, 75.5%. For the same compound, the growth is 77.2% in the test on IGROV1 ovarian; 60.3% in the test on OVCAR-3 ovarian; 79.8% in the test with HS 578T breast; 73.2% in the test on NCI/ADR-RES ovarian; 46.6% in the test with T-47D breast; 90.7% with BT-549 breast. Moreover, the growth is 63.2% in the test on MDA-MB-435 melanoma; 78.6% in the test with SW-620 colon; 45.6% with MCF7 breast; 34.8% in the test with HCT-116 colon; 88.3% in the test on HCC-2998 colon; 60.2% in the test on KM12 colon.

Regarding `CCCCCCCCCCCCCCCCCBr`, the growth in the test on SR leukemia is 92.7%; with RPMI-8226 leukemia it was 102%; in the test on OVCAR-8 ovarian it was 106%; in the test with OVCAR-5 ovarian, 100%; in the test with OVCAR-4 ovarian, 111%; in the test with SK-OV-3 ovarian, 100%. Further, the growth is 103% in the test on IGROV1 ovarian; 114% in the test on OVCAR-3 ovarian; 91.9% in the test on HS 578T breast; 104% in the test with NCI/ADR-RES ovarian; 95.6% in the test on T-47D breast; 112% with BT-549 breast. For the same compound, the growth was 99.6% in the test with MDA-MB-435 melanoma; 107% with SW-620 colon; 101% in the test with MCF7 breast; 105% in the test with HCT-116 colon; 96.2% with HCC-2998 colon; 113% with KM12 colon.

On to `COc1ccc(Nc2ccnc(N3CCN(c4ccnc5cc(Cl)ccc45)CC3)n2)cc1`, for which the growth in the test with SR leukemia is 1.29% (active); in the test with RPMI-8226 leukemia it was -23.1% (active); with OVCAR-8 ovarian, 0.239% (active); with OVCAR-5 ovarian, 9.98% (active); in the test with OVCAR-4 ovarian, 10.7%; in the test on SK-OV-3 ovarian it was 12.7%. The growth in the test on IGROV1 ovarian is -0.0353% (active); with OVCAR-3 ovarian, 15.8%; with HS 578T breast, 10.4%; in the test on NCI/ADR-RES ovarian, -2.96% (active); with T-47D breast it was -7.73% (active); in the test with BT-549 breast it was -11.5% (active). The growth was -4.38% (active) in the test on MDA-MB-435 melanoma; 7.57% (active) in the test with SW-620 colon; 2.5% (active) in the test with MCF7 breast; 0.434% (active) in the test on HCT-116 colon; 15.8% in the test on HCC-2998 colon; 2.49% (active) in the test on KM12 colon.
